Measured values taken from PubChem BioAssay AID651871 (Sanford-Burnham Center for Chemical Genomics, 2012).

Test system: HL-1
Assay: cardiomyocyte survival under oxidative or metabolic stress – cell-based, panel, H9c2 and HL-1, ATP luminescence, set 2, SAR follow-up (AID 651871);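 further: cells exposed to stressor for 2 h before ATP readout; reference of the scale not given here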
Conditions: H9c2/HL-1 cardiomyocytes, 2-deoxyglucose stress, with 2-deoxyglucose, run 6, at 79 µM (top of the series)

| Structure (SMILES) | activity (protection/inhibition) [%] |
| --- | --- |
| CCOC(=O)c1cccc(NC(=O)CNC(=O)c2cc(-c3cc(OC)c(OC)c(OC)c3)nc3ccccc23)c1 | 74.8 |
| COc1ccc2nc(-c3cc(OC)c(OC)c(OC)c3)cc(C(=O)NCC(=O)Nc3ccc(C(C)=O)cc3)c2c1 | 61.1 |
| COc1ccc2c(c1OC)C(=O)N1c3ccccc3C(=O)N(Cc3cccc(Cl)c3Cl)C21 (stereo not drawn) | -11.4 |
